The supplement of paper PMC10338343
± gives the standard deviation. Whole data set: some 8,200 sequences, median “pre-steady-state target cleavage rate” near 0.024, cut for the highest 2% near 1.3. For the sample, the highest values were picked, then their nearest neighbours and some sequences at random.

Tested on: MIWI (PIWIL1) piRISC loaded with L1MC piRNA (30 nt)
Assay: pre-steady-state target cleavage rate (min^-1); MIWI and MILI are mouse PIWI proteins and EfPiwi is from a freshwater sponge; tags in brackets are library labels; higher = faster piRNA-guided slicing of the target
Settings: guide: L1MC piRNA 5'p-UAACUAAAUACUAUGCAAGCUGUAGGUCCU
Protocol: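 Cleave-'n-Seq: a library of target RNAs (target site embedded in constant flanks, ACAGCATTCCGCGTTAGTGATATCCG... 5' flank; DNA-blocked outside the site) at 0.1 nM was incubated with 1 nM active mouse MILI or MIWI piRISC (synthetic 5'-monophosphorylated piRNA guide) with or without 500 nM mouse GTSF1 at 33 °C for 1 min to 16 h. Uncleaved targets were sequenced and normalised to non-target controls, and the pooled three trials were fitted to a burst-and-steady-state model to give the pre-steady-state cleavage rate (min^-1; k3 is constrained to at most 1e-4). Sequence is the target site only; target names encode pairing extent (gX:gY) and contiguous / 1-mismatch / 2-mismatch / bulge geometry. Fits with R² ≤ 0 are excluded.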

[1] = auxiliary factor: 500 nM mouse GTSF1
[2] = auxiliary factor: none (no GTSF1)

Row | Sequence | pre-steady-state target cleavage rate [1] | pre-steady-state target cleavage rate [2]
1 | AGGUCCUUCAGCUUGCAUAGUAUUUAGUUA | 1.42 ± 0.05 | 0.0947 ± 0.018
2 | UCCUGGAACAGGUUGCAUAGUAUUUACUUA | 0.164 ± 0.023 | 0.0109 ± 0.0022
3 | UGGAGCUACAGCAUGCAUAGUAUUUAGUUA | 1.14 ± 0.042 | 0.0429 ± 0.0078
4 | UCCUGGUUCAGCUUGCAUAGUAUUUAGUAA | 0.528 ± 0.055 | 0.0354 ± 0.008
5 | UGGUCCUACAGCUUGGAUAGUAUUUAGUUA | 1.22 ± 0.038 | 0.0568 ± 0.0069
6 | UCCACCUUCAGCUUGGAUAGUAUUUAGUUA | 1.15 ± 0.033 | 0.0456 ± 0.0083
7 | AGGAGGUACAGCUUGCAUAGUAUUUAGUUA | 1.5 ± 0.072 | 0.0721 ± 0.011
8 | AGGACCUACAGCUUGGAUAGUAUUUAGUAA | 1.02 ± 0.063 | 0.0552 ± 0.012
9 | UCCUGGAUCAGCUUGCAUAGUAUUUAGUAA | 0.96 ± 0.047 | 0.0287 ± 0.0064
10 | UCCUGGAUCCGCUUGCAUAGUAUUUAGUUA | 0.927 ± 0.053 | 0.031 ± 0.0075
11 | UGGACGAUCAGCUUGCAUAGUAUUUAGUUA | 1.47 ± 0.071 | 0.0852 ± 0.016
12 | UCCUGCUACAGCUUGCAUAGAUUUUAGAAA | 0.00439 ± 0.0033 | 
13 | UGGACCUACAGCUUGCUAAGUAUUUAGUUA | 0.2 ± 0.022 | 0.00384 ± 0.002
14 | UCCAUCCUACAGCUUGCAUAGUAUUUAGUUA | 0.558 ± 0.029 | 0.0561 ± 0.0096
15 | UCGUGCUACAGCUUGCAUAGUAUUUAGUAA | 0.926 ± 0.053 | 0.0286 ± 0.0054
16 | UGGACCUAUCAGCUUGCAUAGUAUUUAGUUA | 1.48 ± 0.086 | 0.074 ± 0.016
17 | UGGACCUACACGCUUGCAUAGUAUUUAGUUA | 1.06 ± 0.06 | 0.0641 ± 0.013
18 | AGGAGCUUCAGCUUGCAUAGUAUUUAGUUA | 1.48 ± 0.047 | 0.0864 ± 0.015
19 | UCCUGGAUGUGCUUGCAUAGUAUUUAGGUA | 0.0938 ± 0.016 | 0.0113 ± 0.0031
20 | UCCUGGAUGAGCUUGCAUACUAUUUAGAUA | 0.0538 ± 0.017 | 0.00863 ± 0.0041

Row | Sequence | pre-steady-state target cleavage rate [1] | pre-steady-state target cleavage rate [2]
21 | UCCUGGAACAGCUUGCAUAGUAUUUAAGUUA | 0.549 ± 0.034 | 0.0597 ± 0.014
22 | UGGACCUACAGCUUGGAUAGUAUUUAGUAA | 0.851 ± 0.062 | 0.0355 ± 0.006
23 | UCCUGGAUGUGCUUGCAUUGUUUUUAGUUA | 0.0048 ± 0.0031 | 
24 | UCCUCCUACAGCUUGCAUAAUAUUUAGUUA | 0.52 ± 0.03 | 0.0234 ± 0.0044
25 | UCGACCUACAGCUUGCAUAUUAUUUAGUUA | 1.5 ± 0.072 | 0.0515 ± 0.013
26 | UCCUGGAUCAGCUUGGAUAGUAUUAAGUUA | 0.258 ± 0.033 | 0.0129 ± 0.0046
27 | UCCUGGAUCAGCUAUGCAUAGUAUUUAGUUA | 1.04 ± 0.073 | 0.0161 ± 0.0043
28 | UCCUCUACAGCUUGCAUAGUAUUUAGUUA | 1.34 ± 0.047 | 0.0659 ± 0.011
29 | UCCUGGUACACCUUGCAUAGUAUUUUGUUA | 0.436 ± 0.1 | 0.00901 ± 0.0027
30 | UGCACCUACAGCUAGCAUAGUAUUUAGUUA | 1.22 ± 0.097 | 0.0194 ± 0.0043
31 | AGGACCUCACAGCUUGCAUAGUAUUUAGUUA | 1.28 ± 0.064 | 0.102 ± 0.017
32 | AGGACGAUCAGCUUGCAUAGUAUUUAGUUA | 1.43 ± 0.068 | 0.0865 ± 0.016
33 | AUGGACCUACAGCUUGCAUAGUAUUUAGUUA | 1.34 ± 0.088 | 0.0872 ± 0.018
34 | UCCUGGAUGAGCUUGCAUAGUAUUUAGUGA | 0.703 ± 0.047 | 0.0519 ± 0.0094
35 | UGGACCAUCAGCUUGCAUAGUAUUUAGUAA | 1.05 ± 0.053 | 0.0577 ± 0.013
36 | UCCUGGAACAGCUUGCAAAGUAUAUAGUUA | 0.459 ± 0.037 | 0.0164 ± 0.0061
37 | UCCUGCUUCAGCUAGCAUAGUAUUUAGUUA | 1.32 ± 0.056 | 0.0109 ± 0.0042
38 | UCCAGCUACAGCUUGCAUAGUUUUUAGUUA | 0.253 ± 0.026 | 0.0203 ± 0.0032
39 | UCCUGGAACAGCUUGCAUAGUUUUUAGUAA | 0.191 ± 0.025 | 0.0332 ± 0.01
40 | UCGAGCUACAGCUUGCAUAGUAUUUUGUUA | 1.06 ± 0.06 | 0.0528 ± 0.0088

Row | Sequence | pre-steady-state target cleavage rate [1] | pre-steady-state target cleavage rate [2]
41 | UGGACCUAACAGCUUGCAUAGUAUUUAGUUA | 1.33 ± 0.061 | 0.0609 ± 0.01
42 | AGGUGGUACAGCUUGCAUAGUAUUUAGUAA | 0.645 ± 0.065 | 0.04 ± 0.0068
43 | UCCUGCUACAGCUUGCAUAGUAUAUACUUA | 0.111 ± 0.017 | 0.00755 ± 0.0036
44 | UCCUGCUACAGCUUGGAAAGUAUUUAGUUA | 0.903 ± 0.053 | 0.00754 ± 0.0024
45 | AGGUACCUACAGCUUGCAUAGUAUUUAGUUA | 1.35 ± 0.21 | 0.481 ± 0.15
46 | UCGACCUAUCAGCUUGCAUAGUAUUUAGUUA | 1.61 ± 0.06 | 0.0851 ± 0.018
47 | UCCUGGAUGUGCUUGGAUAGUAUAUAGUUA | 0.0799 ± 0.017 | 0.0106 ± 0.0049
48 | UCGACCUACAGCUUGCAUAGUAUUUAGUCA | 0.947 ± 0.041 | 0.0656 ± 0.013
49 | UCCUGGAUGUCGUUAGCAUAGUAUUUAGUUA | 0.0102 ± 0.0036 | 
50 | UGCACCUACAGCAUGCAUAGUAUUUAGUUA | 0.998 ± 0.092 | 0.0271 ± 0.0047
51 | UCCUCCUACAGCUUGCAUACUAUUUAGAUA | 0.0831 ± 0.015 | 0.0075 ± 0.0022
52 | UCCUGGAUGUGCUUGCAUAGUAUAAAGUAA | 0.00523 ± 0.0043 | 
53 | UCCUGCAACAGCUUGGAUAGUAUUUAGUUA | 1.24 ± 0.1 | 0.0688 ± 0.012
54 | UGCUCCUACAGCUUGCAUAGUAUUUAGAAA | 0.429 ± 0.033 | 0.00714 ± 0.0022
55 | UGCACCAACAGCUUGCAUAGUAUUUAGUUA | 1.23 ± 0.056 | 0.0613 ± 0.0098
56 | UCCUGGAUGAGCUUGCUAUGUAUUUAGUUA | 0.00494 ± 0.0027 | 0.00308 ± 0.0029
57 | UCCUCCAUCAGCUUGCAUAGUAUUUAGUUA | 0.739 ± 0.027 | 0.0679 ± 0.013
58 | UGGACCUACACCUUGCAUAGUAUUUAGUUA | 1.23 ± 0.045 | 0.0585 ± 0.0088
59 | ACGACCUACAGCUUGCAAAGUAUUUAGUUA | 1.56 ± 0.057 | 0.0528 ± 0.011
